# Rows were chosen to be rich in hits. Some 21% of all compounds tested hit in one or more screens of this group.
# Pf growth 96h – Primary qHTS for delayed death inhibitors of the malarial parasite plastid, 96 hour incubation; Potency, µM (highest dose often 28.7 µM), for inactives: at the highest dose activity change, negative = inhibition, most hits filed as inhibitors; P. falciparum luciferase reporter growth, 96 h; 320,000 tested, 6.9% active; also: potency is read from the fitted curve at half-maximal effect; % is scaled to controls: 0 for no effect and ±100 for the full control effect
#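 Infected RBCs, 2% Hct / 0.05% parasitemia final; luciferase-reporter P. falciparum; cpd 96 h, 37 C, 5% CO2; luciferase detection reagent; luminescence.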
# Pf growth 48h – Primary qHTS for delayed death inhibitors of the malarial parasite plastid, 48 hour incubation; 310,000 tested, 5.9% active; P. falciparum luciferase growth in erythrocytes, 48 h; Potency, µM (series often up to 28.7 µM), for inactives: top-dose activity change, negative = inhibition, most hits filed as inhibitors; AID 504832, 2011; also: potency is read from the fitted curve at half-maximal effect; % is scaled to controls: 0 for no effect and ±100 for the full control effect
#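 Parasite viability was followed by luminescence of a genomically integrated firefly luciferase. Cultures held 0.1% parasitemia at 2% hematocrit (final), incubated under 5% CO2 at 37 C.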
# CHX counter – Cycloheximide Counterscreen for Small Molecule Inhibitors of Shiga Toxin. cell reporter, cycloheximide protein synthesis inhibition counterscreen. AID 2314, 2010. max response, %. 300,000 tested, 12% active; in the data active = max response mostly above about 13%, no sharp cut-off; inactive = mostly below about 14%; also: read at 38.3 µM for the half of the compounds with a filed dose; 0% is about no effect
# NS1 inh – qHTS Assay for Inhibitors of Influenza NS1 Protein Function; Potency, µM (top dose mostly 46.1 µM), for the others: at the highest dose activity, positive = more growth; 270,000 tested, 0.4% active; AID 2326, 2010; calls by dose curve; also: potency is read from the fitted curve at half-maximal effect; actives are rising curves; nearly all actives have a fitted effect of over 50% in size
#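 A cell-based growth assay was used: compounds that relieve NS1-induced slow growth of budding yeast raise OD600. Assay medium was yeast nitrogen base with ammonium sulphate and -URA supplement, pH 6.0, with 2% galactose.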
# Sm TGR block – qHTS Assay for the Inhibitors of Schistosoma Mansoni Peroxiredoxins; purified TGR, DTNB reduction, TNB absorbance 405 nm; Potency, µM (top dose mostly 114 µM), without a hit: at the top dose activity change, negative = inhibition, most hits filed as inhibitors; 360,000 tested, 3% active; also: potency is read from the fitted curve at half-maximal effect; % is scaled to controls: 0 for no effect and ±100 for the full control effect; nearly all actives have a fitted effect of over 60% in size
#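 TGR 20 nM + NADPH 100 uM (dispensed conc.), cpd preinc 15 min RT; start with NADPH (500 uM addition) then DTNB (15 mM addition). Kinetic TNB absorbance, 405 nm filter. Four-parameter Hill fit across titration.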
# Shiga toxin inh – A qHTS for Small Molecule Inhibitors of Shiga Toxin. inhibition, % at 38.7 µM. AID 2315, 2010. Vero cells, Shiga toxin protein synthesis inhibition reporter. 290,000 tested, 9.2% active; in the data active = inhibition mostly above about 28%, no sharp cut-off; inactive = mostly below about 43%; also: 0% is about no effect
# An asterisk follows results filed as active; ? = inconclusive; / = not tested or not shown; ! = not confirmed by another sample. Unless noted, calls follow the shape of the dose curve; as a rule, active = well fitted curve in the direction sought with a large enough effect; inconclusive = small, poorly fitted or top-dose-only effect, or another doubt; inactive = no such curve, though single readings can be large; an effect the other way counts as inactive or inconclusive.
SMILES,Pf growth 96h,Pf growth 48h,CHX counter,NS1 inh,Sm TGR block,Shiga toxin inh
CCOC(=O)C1=C(CS(=O)(=O)c2c(C)cc(C)cc2C)NC(=O)NC1c1cccc(OC)c1 (configuration not stated),/,/,/,/,5%,/
COc1ccc(NC(=O)Cc2nnc(SCC(=O)Nc3ccc(F)cc3)n2C)cc1,16%,2%,-3,0%,-9%,2
COCCNC(=O)/C(C#N)=C/c1cc(C)n(C2CCCCC2)c1C,0%,73%,28*,/,-28%,69*
Cc1cnc(C(=O)Nc2ccc(N3CCOCC3)cc2)cn1,15%,114%,22*,?,-3%,66*
Cc1cc(C)cc(N2C(=O)c3nccnc3C2=O)c1,12µM*,13%,-4,7%,-7%,1
Cc1cccc(/C=N/NC(=O)c2cccc([N+](=O)[O-])c2)n1,-109%,-9%,-2,1%,11%,3
O=C(CSc1nc(-c2ccco2)nc2cc(=O)[nH]n12)Nc1ccccc1F,/,/,/,/,-29%,/
O=C(c1cccs1)N1CCCC(c2nc3c(nnn3Cc3ccccc3)c(=O)[nH]2)C1 (configuration not stated),5.9µM*,8.3µM*,-4,3%,-1%,-5
COc1nc(C)ccc1-c1noc(-c2ccncc2)n1,7%,212%,23*,0%,1%,25
C=CCc1ccccc1OCC(=O)NNC(=S)NCc1ccccc1,10µM*,37%,-1,?,8%,-7
C[N+](C)(C)CCN(Cc1cccs1)c1ccccn1,/,/,/,-8%,/,/
COc1ccccc1Oc1ccc(N/C=C/C(=O)c2ccco2)cc1,17%,10%,50*,9%,/,100*
COc1ccc(CC(=O)Nc2ccc(C(=O)Nc3ccccc3C(=O)O)cc2)cc1OC,?,6%,23*,-1%,9%,-16
COc1ccc(OC)c(-c2cc(C3CCN(c4ncccc4[N+](=O)[O-])CC3)[nH]n2)c1,9.3µM*,8.3µM*,4,24%,-2%,5
Nc1ccc(C(=O)N/N=C/c2cn(Cc3ccccc3)c3ccccc23)cc1,?,0%,17*,1%,-2%,16
COc1ccc(N2CCN(C(=O)c3ccc(Cn4c(=S)[nH]c5ccc(N6CCOCC6)cc5c4=O)cc3)CC2)cc1,38%,?,40*,/,8%,87*
CC(=O)Nc1ccc(SC[C@H](Cc2ccccc2)N2CCN(CC(C)C)CCC2=O)cc1,4.7µM*,7.4µM*,-2,-2%,?,-4
CCOC(=O)c1cc2occc2n1Cc1c(F)cccc1Cl,/,-8%,-1,-4%,0%,-16
CS(=O)(=O)c1ccc(Cl)c(C(=O)NC2CCSc3ccccc32)c1 (configuration not stated),2%,0%,22*,-1%,1%,37
Cn1c(=O)c2c(SCC(N)=O)nc(CC(C)(C)C)nc2n(C)c1=O,0%,-17%,-1,-11%,3%,25
COc1ccc(Nc2ncc3c(n2)CC(c2ccc(C)cc2)CC3=O)cc1 (configuration not stated),?,?,2,4%,11%,-6
O=S(=O)(NCc1ccccc1F)NCc1ccccc1F,11%,-22%,11,/,2%,7
O=C1CC(NCCc2ccccc2)C(=O)N1CCc1ccccc1 (configuration not stated),23%,-3%,6,0%,-36%,-6
O=C(Nc1ccc(CN2CCOCC2)cc1)c1cc(Br)ccc1Cl,?,15%,3,-11%,-1%,10
CCOc1ccc(N(C(C)C(=O)NCCSc2ccc(Cl)cc2)S(C)(=O)=O)cc1 (configuration not stated),/,/,/,/,-19%,/
COc1ccc(CC(=O)N2CCc3cc(OC)c(OC)cc3C2COc2ccc(OC)cc2)cc1 (configuration not stated),/,/,/,/,3%,/
Cc1cc(=O)[nH]c(NN)n1,9.3µM*,?,8,-6%,-2%,9
Cc1ccc(C(=O)O/N=C(\c2ccccc2)c2ccncc2)cc1,?,6%,-9,/,2%,-12
Cc1nn(Cc2cccc(C(=O)NC34CC5CC(CC(C5)C3)C4)c2)c(C)c1Br,8.3µM*,15µM*,4,-19%,-16%,16

# From PubChem BioAssay
